# Assay results: PMC7862700, “An all-to-all approach to the identification of sequence-specific readers for epigenetic DNA modifications on cytosine”
# Key:
# Assay in all cases: DAPPL (digital affinity profiling via proximity ligation, sequencing); 10 mM Tris-HCl pH 7.5, 50 mM NaCl, 1 mM DTT, 4% glycerol, room temperature, 30 min; GST-TFs on glutathione beads, 16-mer random dsDNA library, 0.1% formaldehyde crosslink after washing; high values mean tight binding
# FLI1 = molecular target: T1, FLI1 (Homo sapiens, UniProt Q01543 1-452); details: protein: recombinant; tags: N-terminal GST; dsDNA, one strand shown
# T1 sequence: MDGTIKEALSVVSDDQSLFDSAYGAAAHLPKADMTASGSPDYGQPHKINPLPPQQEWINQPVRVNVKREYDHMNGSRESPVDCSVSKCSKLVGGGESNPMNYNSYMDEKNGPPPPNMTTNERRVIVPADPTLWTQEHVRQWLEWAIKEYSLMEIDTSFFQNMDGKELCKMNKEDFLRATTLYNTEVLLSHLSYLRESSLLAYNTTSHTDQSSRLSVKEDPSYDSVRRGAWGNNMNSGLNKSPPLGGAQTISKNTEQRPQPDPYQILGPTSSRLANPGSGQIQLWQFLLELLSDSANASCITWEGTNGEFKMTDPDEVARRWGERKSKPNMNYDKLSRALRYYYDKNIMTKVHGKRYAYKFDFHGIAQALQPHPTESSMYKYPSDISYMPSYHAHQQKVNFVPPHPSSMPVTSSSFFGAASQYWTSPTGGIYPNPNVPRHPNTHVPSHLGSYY
# Outline: (§1)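 In yeast, human transcription factors were expressed with a GST fusion, then pulled down on glutathione beads and given DNA barcodes. Pooled with a tag-only sample, they were exposed to 200 nmole of a 16-mer random double-stranded DNA library (Tris/NaCl/DTT/glycerol buffer, room temperature, 30 min), washed, crosslinked with 0.1% formaldehyde, proximity-ligated using BsaI/T4 ligase for 1 h at 37 °C, PCR-amplified and read on an Illumina NextSeq500. Each hexamer's frequency of reads for a factor, divided by the matching frequency for the tag-only sample, gives the binding signal.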
# ELK1 = molecular target: T2, ELK1 (Homo sapiens, UniProt P19419 1-428); details: protein: recombinant; tags: N-terminal GST; dsDNA, one strand shown
# T2 sequence: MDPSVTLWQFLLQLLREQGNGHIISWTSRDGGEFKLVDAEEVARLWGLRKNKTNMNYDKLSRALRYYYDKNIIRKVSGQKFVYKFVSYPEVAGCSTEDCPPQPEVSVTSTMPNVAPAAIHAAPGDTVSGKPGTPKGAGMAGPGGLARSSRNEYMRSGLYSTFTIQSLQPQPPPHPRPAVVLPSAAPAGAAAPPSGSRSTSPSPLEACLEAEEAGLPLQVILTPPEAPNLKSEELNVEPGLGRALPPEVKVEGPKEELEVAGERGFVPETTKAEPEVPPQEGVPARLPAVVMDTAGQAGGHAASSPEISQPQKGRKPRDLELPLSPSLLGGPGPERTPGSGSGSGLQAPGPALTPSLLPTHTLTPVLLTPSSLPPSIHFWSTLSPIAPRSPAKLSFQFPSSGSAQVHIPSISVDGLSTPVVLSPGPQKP
# Outline: as §1
# GABPA = molecular target: T3, GABPA (Homo sapiens, UniProt Q06546 1-454); details: protein: recombinant; tags: N-terminal GST; dsDNA, one strand shown
# T3 sequence: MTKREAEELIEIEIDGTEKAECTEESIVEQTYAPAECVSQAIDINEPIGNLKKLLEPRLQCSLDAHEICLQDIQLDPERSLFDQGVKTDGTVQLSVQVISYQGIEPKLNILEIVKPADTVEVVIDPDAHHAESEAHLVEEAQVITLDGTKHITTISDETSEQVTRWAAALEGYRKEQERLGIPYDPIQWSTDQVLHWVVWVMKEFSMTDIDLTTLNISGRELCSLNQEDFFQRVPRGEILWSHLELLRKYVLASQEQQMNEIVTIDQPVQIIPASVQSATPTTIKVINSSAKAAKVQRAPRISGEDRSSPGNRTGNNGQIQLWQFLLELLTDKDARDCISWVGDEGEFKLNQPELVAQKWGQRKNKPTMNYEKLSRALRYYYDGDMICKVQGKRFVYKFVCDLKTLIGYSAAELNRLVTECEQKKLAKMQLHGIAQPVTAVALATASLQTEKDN
# Outline: as §1
# ERG = molecular target: T4, ERG (Homo sapiens, UniProt P11308 1-479); details: protein: recombinant; tags: N-terminal GST; dsDNA, one strand shown
# T4 sequence: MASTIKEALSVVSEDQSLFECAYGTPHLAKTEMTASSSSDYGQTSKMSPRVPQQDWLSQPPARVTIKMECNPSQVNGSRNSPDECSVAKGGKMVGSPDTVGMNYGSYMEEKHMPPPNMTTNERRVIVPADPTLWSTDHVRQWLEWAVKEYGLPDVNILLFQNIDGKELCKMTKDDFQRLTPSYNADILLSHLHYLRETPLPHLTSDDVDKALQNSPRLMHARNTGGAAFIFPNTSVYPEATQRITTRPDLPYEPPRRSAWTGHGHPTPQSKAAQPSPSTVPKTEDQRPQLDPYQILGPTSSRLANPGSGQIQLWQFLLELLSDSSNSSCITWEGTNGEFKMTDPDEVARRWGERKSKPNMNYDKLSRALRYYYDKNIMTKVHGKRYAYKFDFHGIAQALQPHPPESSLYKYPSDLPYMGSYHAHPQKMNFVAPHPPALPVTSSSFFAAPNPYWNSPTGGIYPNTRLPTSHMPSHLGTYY
# Outline: as §1
# ELF1 = ELF1 (Homo sapiens, UniProt P32519 1-619); details: protein: recombinant; tags: N-terminal GST; dsDNA, one strand shown
# Outline: as §1
# EHF = molecular target: T5, EHF (Homo sapiens, UniProt Q9NZC4 1-300); details: protein: recombinant; tags: N-terminal GST; dsDNA, one strand shown
# T5 sequence: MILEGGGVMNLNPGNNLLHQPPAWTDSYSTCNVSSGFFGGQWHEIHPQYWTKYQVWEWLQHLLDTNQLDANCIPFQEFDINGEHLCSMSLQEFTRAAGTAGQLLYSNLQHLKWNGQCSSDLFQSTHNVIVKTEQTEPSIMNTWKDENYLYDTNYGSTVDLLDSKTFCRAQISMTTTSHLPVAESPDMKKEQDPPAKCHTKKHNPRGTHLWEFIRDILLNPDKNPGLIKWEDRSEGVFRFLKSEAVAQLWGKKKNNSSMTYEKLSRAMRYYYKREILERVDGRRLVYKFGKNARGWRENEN
# Outline: as §1
# SPI1 = SPI1 (Homo sapiens, UniProt P17947 1-270); details: protein: recombinant; tags: N-terminal GST; dsDNA, one strand shown
# Outline: as §1
# SPIB = SPIB (Homo sapiens, UniProt Q01892 1-262); details: protein: recombinant; tags: N-terminal GST; dsDNA, one strand shown
# Outline: as §1
# ELK3 = molecular target: T6, ELK3 (Homo sapiens, UniProt P41970 1-407); details: protein: recombinant; tags: N-terminal GST; dsDNA, one strand shown
# T6 sequence: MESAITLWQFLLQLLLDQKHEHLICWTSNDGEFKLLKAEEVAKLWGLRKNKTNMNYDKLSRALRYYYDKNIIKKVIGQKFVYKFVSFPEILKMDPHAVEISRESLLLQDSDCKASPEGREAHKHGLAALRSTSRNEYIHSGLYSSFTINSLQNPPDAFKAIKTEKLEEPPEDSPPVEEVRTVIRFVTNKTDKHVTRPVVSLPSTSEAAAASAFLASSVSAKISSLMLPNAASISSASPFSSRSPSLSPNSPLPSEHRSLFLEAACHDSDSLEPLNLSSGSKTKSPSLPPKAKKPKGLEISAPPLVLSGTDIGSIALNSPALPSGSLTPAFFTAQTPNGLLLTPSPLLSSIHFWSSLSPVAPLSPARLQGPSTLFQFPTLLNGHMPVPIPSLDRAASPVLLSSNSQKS
# Outline: as §1
# FEV = molecular target: T7, FEV (Homo sapiens, UniProt Q99581 1-238); details: protein: recombinant; tags: N-terminal GST; dsDNA, one strand shown
# T7 sequence: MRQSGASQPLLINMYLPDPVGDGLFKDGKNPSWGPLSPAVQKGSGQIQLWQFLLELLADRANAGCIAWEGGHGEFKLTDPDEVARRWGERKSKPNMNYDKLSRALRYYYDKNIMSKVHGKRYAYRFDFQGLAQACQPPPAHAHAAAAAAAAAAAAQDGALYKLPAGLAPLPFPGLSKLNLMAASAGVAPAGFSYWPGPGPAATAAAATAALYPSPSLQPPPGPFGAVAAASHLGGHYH
# Outline: as §1
# ETV5 = ETV5 (Homo sapiens, UniProt P41161 1-510); details: protein: recombinant; tags: N-terminal GST; dsDNA, one strand shown
# Outline: as §1
# HSF1 = HSF1 (Homo sapiens, UniProt Q00613 1-529); details: protein: recombinant; tags: N-terminal GST; chain copies: 3; dsDNA, one strand shown
# Outline: as §1
# SPIC = molecular target: T8, SPIC (Homo sapiens, UniProt Q8N5J4 1-248); details: protein: recombinant; tags: N-terminal GST; dsDNA, one strand shown
# T8 sequence: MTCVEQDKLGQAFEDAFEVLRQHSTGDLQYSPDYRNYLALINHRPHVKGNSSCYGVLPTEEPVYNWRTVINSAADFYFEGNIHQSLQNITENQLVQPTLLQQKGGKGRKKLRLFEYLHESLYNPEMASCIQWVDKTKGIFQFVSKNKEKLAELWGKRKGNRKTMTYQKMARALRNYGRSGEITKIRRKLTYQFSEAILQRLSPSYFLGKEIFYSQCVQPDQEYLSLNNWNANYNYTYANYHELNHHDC
# Outline: as §1
# ELF4 = ELF4 (Homo sapiens, UniProt Q99607 1-663); details: protein: recombinant; tags: N-terminal GST; dsDNA, one strand shown
# Outline: as §1
# ELK4 = molecular target: T9, ELK4 (Homo sapiens, UniProt P28324-2 1-405); details: protein: recombinant; tags: N-terminal GST; dsDNA, one strand shown
# T9 sequence: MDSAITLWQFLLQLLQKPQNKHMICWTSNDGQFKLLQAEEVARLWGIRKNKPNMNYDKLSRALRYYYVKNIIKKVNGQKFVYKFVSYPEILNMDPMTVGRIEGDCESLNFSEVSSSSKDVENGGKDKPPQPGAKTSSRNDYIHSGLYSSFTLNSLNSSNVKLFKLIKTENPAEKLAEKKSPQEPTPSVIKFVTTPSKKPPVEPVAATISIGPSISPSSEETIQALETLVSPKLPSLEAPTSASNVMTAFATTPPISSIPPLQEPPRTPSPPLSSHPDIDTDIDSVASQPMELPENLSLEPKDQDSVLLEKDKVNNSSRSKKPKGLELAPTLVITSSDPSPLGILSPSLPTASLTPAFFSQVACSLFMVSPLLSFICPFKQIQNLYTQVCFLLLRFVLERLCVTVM
# Outline: as §1
# ETV2 = molecular target: T10, ETV2 (Homo sapiens, UniProt O00321 1-342); details: protein: recombinant; tags: N-terminal GST; dsDNA, one strand shown
# T10 sequence: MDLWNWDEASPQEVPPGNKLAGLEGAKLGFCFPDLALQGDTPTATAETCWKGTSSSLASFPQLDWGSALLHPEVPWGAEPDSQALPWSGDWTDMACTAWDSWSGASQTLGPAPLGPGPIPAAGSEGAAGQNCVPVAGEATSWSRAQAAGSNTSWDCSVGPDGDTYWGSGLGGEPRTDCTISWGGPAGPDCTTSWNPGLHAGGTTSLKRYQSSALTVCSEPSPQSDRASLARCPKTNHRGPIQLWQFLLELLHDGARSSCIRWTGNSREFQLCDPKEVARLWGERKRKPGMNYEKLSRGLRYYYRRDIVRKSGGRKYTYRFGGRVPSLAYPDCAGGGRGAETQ
# Outline: as §1
# ELF3 = molecular target: T11, ELF3 (Homo sapiens, UniProt P78545 1-371); details: protein: recombinant; tags: N-terminal GST; dsDNA, one strand shown
# T11 sequence: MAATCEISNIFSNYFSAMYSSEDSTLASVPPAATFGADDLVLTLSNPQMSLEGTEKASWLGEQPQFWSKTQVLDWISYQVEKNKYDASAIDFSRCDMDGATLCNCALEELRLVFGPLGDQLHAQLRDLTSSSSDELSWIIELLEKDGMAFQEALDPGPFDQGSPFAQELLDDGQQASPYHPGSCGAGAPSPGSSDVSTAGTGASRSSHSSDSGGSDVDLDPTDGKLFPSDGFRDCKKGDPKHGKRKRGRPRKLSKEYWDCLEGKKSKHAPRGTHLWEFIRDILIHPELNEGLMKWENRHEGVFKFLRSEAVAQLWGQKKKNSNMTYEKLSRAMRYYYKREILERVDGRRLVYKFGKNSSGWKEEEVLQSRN
# Outline: as §1
# CRX = CRX (Homo sapiens, UniProt O43186 1-299); details: protein: recombinant; tags: N-terminal GST; dsDNA, one strand shown
# Outline: as §1
# ETV1 = ETV1 (Homo sapiens, UniProt P50549 1-477); details: protein: recombinant; tags: N-terminal GST; dsDNA, one strand shown
# Outline: as §1
# Chain of ELF4 (Q99607 whole entry): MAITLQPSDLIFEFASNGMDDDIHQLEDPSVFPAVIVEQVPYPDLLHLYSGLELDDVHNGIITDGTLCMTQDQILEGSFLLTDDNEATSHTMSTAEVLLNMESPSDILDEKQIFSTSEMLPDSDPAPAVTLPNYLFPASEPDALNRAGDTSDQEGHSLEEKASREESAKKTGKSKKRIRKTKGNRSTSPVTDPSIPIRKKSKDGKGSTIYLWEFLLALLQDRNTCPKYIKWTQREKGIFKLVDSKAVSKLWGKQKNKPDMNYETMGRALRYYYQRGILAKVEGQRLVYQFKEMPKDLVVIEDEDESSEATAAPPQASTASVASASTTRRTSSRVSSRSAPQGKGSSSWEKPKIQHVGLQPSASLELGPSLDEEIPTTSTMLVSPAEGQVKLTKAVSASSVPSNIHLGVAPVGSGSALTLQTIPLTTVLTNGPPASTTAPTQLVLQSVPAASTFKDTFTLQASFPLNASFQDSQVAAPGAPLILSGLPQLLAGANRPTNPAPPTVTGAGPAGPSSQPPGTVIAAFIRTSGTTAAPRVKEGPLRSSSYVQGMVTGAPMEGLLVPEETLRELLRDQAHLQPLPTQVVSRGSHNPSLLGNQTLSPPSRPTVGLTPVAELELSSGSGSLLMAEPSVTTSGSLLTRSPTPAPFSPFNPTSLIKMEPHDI
# Chain of ETV1 (P50549 whole entry): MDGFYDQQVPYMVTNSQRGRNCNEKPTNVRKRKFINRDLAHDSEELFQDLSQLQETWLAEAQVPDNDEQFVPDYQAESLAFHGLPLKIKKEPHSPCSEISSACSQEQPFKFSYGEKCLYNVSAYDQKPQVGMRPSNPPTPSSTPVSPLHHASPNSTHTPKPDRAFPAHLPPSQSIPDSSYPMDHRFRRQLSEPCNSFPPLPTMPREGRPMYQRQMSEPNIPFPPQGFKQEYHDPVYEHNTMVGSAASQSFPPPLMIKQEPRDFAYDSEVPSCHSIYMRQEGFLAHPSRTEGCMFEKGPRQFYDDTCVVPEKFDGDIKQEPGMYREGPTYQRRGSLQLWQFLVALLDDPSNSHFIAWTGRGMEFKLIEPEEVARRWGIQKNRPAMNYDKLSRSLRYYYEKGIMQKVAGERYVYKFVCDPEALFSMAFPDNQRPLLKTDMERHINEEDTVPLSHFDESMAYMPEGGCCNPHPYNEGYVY
# Chain of SPIB (Q01892 whole entry): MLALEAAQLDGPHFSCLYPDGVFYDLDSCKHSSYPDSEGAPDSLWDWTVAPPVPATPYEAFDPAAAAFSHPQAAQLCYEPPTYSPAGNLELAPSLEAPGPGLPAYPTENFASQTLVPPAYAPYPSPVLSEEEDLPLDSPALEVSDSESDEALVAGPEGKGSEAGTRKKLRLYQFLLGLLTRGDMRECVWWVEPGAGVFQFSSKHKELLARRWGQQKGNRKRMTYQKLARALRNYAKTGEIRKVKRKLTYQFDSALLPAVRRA
# Chain of HSF1 (Q00613 whole entry): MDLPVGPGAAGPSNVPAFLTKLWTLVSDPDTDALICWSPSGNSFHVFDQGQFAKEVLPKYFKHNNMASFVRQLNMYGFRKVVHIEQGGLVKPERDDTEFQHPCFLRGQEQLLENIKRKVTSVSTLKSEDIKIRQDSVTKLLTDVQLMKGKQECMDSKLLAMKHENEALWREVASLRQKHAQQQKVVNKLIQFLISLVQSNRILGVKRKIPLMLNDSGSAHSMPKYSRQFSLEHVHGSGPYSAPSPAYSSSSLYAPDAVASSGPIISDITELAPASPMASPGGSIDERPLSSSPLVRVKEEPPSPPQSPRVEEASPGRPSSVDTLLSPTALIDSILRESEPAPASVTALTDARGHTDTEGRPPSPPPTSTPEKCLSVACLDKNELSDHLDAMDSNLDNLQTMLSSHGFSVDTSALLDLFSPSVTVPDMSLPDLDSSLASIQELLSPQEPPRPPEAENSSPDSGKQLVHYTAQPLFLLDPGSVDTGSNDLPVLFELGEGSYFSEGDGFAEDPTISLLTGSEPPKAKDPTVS
# Chain of ETV5 (P41161 whole entry): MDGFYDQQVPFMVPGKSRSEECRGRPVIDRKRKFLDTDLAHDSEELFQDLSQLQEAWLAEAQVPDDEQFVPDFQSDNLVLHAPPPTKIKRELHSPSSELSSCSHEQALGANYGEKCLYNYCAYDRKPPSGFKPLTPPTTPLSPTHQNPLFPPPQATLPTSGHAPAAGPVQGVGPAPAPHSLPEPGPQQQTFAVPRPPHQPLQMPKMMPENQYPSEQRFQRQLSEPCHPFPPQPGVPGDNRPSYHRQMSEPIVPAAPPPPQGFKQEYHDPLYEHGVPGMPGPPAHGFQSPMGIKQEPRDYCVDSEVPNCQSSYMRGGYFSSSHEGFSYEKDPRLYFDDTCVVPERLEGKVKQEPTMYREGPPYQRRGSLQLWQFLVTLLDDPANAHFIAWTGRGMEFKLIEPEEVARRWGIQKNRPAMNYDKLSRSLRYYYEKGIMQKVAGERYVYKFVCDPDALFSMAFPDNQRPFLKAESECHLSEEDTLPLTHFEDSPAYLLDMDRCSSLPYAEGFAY
# Chain of ELF1 (P32519 whole entry): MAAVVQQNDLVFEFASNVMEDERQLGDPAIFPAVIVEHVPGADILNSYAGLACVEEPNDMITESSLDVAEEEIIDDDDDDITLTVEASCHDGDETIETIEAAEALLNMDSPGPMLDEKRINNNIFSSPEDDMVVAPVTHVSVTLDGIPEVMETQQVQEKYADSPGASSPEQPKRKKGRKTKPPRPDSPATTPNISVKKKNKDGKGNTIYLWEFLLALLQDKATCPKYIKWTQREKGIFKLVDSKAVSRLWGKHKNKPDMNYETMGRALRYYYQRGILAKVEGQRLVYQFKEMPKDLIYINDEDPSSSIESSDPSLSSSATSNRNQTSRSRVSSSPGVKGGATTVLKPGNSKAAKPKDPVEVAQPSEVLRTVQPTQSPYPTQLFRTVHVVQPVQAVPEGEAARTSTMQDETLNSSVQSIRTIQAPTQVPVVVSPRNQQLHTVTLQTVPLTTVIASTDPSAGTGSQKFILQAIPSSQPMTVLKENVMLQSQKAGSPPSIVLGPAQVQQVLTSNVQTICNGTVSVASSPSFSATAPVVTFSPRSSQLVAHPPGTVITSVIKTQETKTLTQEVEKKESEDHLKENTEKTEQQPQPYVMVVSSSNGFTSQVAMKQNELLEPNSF
# Chain of CRX (O43186 whole entry): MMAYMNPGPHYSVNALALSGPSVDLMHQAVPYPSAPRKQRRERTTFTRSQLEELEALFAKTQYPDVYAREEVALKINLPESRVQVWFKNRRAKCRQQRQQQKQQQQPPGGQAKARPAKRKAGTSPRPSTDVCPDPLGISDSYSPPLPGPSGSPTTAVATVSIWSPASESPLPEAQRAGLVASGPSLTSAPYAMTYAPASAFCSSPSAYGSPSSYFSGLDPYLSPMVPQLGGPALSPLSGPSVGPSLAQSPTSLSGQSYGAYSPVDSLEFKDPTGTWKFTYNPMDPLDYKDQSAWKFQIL
sequence,measurement,setting,value
TTCCGA,binding signal,FLI1,"1.64 fold enrichment (6-mer frequency, TF over GST control)"
same,binding signal,ELK1,"1.62 fold enrichment (6-mer frequency, TF over GST control)"
same,binding signal,GABPA,"1.43 fold enrichment (6-mer frequency, TF over GST control)"
same,binding signal,ERG,"1.66 fold enrichment (6-mer frequency, TF over GST control)"
same,binding signal,ELF1,"1.44 fold enrichment (6-mer frequency, TF over GST control)"
same,binding signal,EHF,"1.71 fold enrichment (6-mer frequency, TF over GST control)"
same,binding signal,SPI1,"1.62 fold enrichment (6-mer frequency, TF over GST control)"
same,binding signal,SPIB,"1.44 fold enrichment (6-mer frequency, TF over GST control)"
same,binding signal,ELK3,"1.68 fold enrichment (6-mer frequency, TF over GST control)"
same,binding signal,FEV,"1.81 fold enrichment (6-mer frequency, TF over GST control)"
same,binding signal,ETV5,"1.57 fold enrichment (6-mer frequency, TF over GST control)"
same,binding signal,HSF1,"1.35 fold enrichment (6-mer frequency, TF over GST control)"
same,binding signal,SPIC,"1.61 fold enrichment (6-mer frequency, TF over GST control)"
same,binding signal,ELF4,"1.44 fold enrichment (6-mer frequency, TF over GST control)"
same,binding signal,ELK4,"1.46 fold enrichment (6-mer frequency, TF over GST control)"
same,binding signal,ETV2,"1.7 fold enrichment (6-mer frequency, TF over GST control)"
same,binding signal,ELF3,"1.5 fold enrichment (6-mer frequency, TF over GST control)"
same,binding signal,CRX,"1.19 fold enrichment (6-mer frequency, TF over GST control)"
same,binding signal,ETV1,"1.63 fold enrichment (6-mer frequency, TF over GST control)"
